About 2,000 (36%) of roughly 5,500 compounds were called active. About 18% were inconclusive and are not listed. Cut-off read from the data, not from the text of the source: active = normalized growth mostly below about 0.91 (no sharp cut-off); inconclusive = no clear call, values can overlap the other calls; inactive = mostly above about 0.92. Some of the results follow.
Test: chemical genetic growth profiling, strain panel (AID 1159580);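 note: tested at 20 µM; growth read once vehicle control cultures reached saturation at 30 °C; 1 = growth at the plate median or of vehicle wells; lower values mean less growth of the strain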
Conditions: growth OD

Measured: normalized growth

C#C[C@]1(O)CCC2C3CCC4=CC(=O)CC[C@@H]4C3CC[C@@]21CC (stereo not given in full)
active: S. cerevisiae deletion strains, locus YLR262C, strain YPT6 (second series), hits give low values 0.829
inactive: S. cerevisiae deletion strains, locus YJR066W, strain TOR1, hits give low values 0.91 | S. cerevisiae deletion strains, locus YKL009W, strain mrt4, hits give low values 0.96 | S. cerevisiae deletion strains, locus YKL068W, hits give low values 0.999 | S. cerevisiae deletion strains, locus YKL085W, strain MDH1 (second series), hits give low values 0.988 | S. cerevisiae deletion strains, locus YKL085W, strain MDH1, hits give low values 0.988 | S. cerevisiae deletion strains, locus YKL160W, strain elf1, hits give low values 0.988 | S. cerevisiae deletion strains, locus YKL190W, strain CNB1, hits give low values 1.01 | S. cerevisiae deletion strains, locus YKR001C, strain vps1, hits give low values 1 | S. cerevisiae deletion strains, locus YKR026C, strain gcn3, hits give low values 1 | S. cerevisiae deletion strains, locus YKR091W, strain srl3, hits give low values 0.993 | S. cerevisiae deletion strains, locus YLL001W, strain dnm1, hits give low values 0.987 | S. cerevisiae deletion strains, locus YLL026W, hits give low values 1 | S. cerevisiae deletion strains, locus YLL041C, strain sdh2, hits give low values 0.99 | S. cerevisiae deletion strains, locus YLR027C, strain aat2, hits give low values 0.989 | S. cerevisiae deletion strains, locus YLR039C, strain RIC1, hits give low values 0.949 | S. cerevisiae deletion strains, locus YLR058C, strain SHM2, hits give low values 0.998 | S. cerevisiae deletion strains, locus YLR102C, strain apc9, hits give low values 0.992 | S. cerevisiae deletion strains, locus YLR113W, strain HOG1, hits give low values 0.946 | S. cerevisiae deletion strains, locus YLR221C, strain rsa3, hits give low values 0.997 | S. cerevisiae deletion strains, locus YLR258W, strain gsy2, hits give low values 1 | S. cerevisiae deletion strains, locus YLR262C, strain YPT6, hits give low values 0.903 | S. cerevisiae deletion strains, locus YLR268W, strain sec22, hits give low values 0.958 | S. cerevisiae deletion strains, locus YLR320W, strain mms22, hits give low values 0.96 | S. cerevisiae deletion strains, locus YLR330W, strain CHS5, hits give low values 0.991 | S. cerevisiae deletion strains, locus YLR342W, strain FKS1 (second series), hits give low values 0.983 | S. cerevisiae deletion strains, locus YLR342W, strain FKS1, hits give low values 0.985 | S. cerevisiae deletion strains, locus YLR357W, strain rsc2, hits give low values 1.06 | S. cerevisiae deletion strains, locus YLR370C, strain arc18, hits give low values 0.984 | S. cerevisiae deletion strains, locus YLR371W, strain rom2, hits give low values 0.992 | S. cerevisiae deletion strains, locus YLR384C, strain iki3, hits give low values 0.992 | S. cerevisiae deletion strains, locus YLR418C, strain cdc73, hits give low values 1.03 | S. cerevisiae deletion strains, locus YML016C, strain PPZ1, hits give low values 0.989 | S. cerevisiae deletion strains, locus YML032C, strain rad52, hits give low values 0.977 | S. cerevisiae deletion strains, locus YML120C, strain ndi1, hits give low values 1.01 | S. cerevisiae deletion strains, locus YML124C, strain tub3, hits give low values 0.988 | S. cerevisiae deletion strains, locus YMR058W, strain fet3, hits give low values 0.987 | S. cerevisiae deletion strains, locus YMR078C, strain ctf18, hits give low values 0.989 | S. cerevisiae deletion strains, locus YMR125W, strain sto1, hits give low values 1 | S. cerevisiae deletion strains, locus YMR129W, hits give low values 0.983 | S. cerevisiae deletion strains, locus YMR205C, strain PFK2, hits give low values 0.989 | S. cerevisiae deletion strains, locus YMR223W, strain ubp8, hits give low values 0.987 | S. cerevisiae deletion strains, locus YMR231W, strain pep5, hits give low values 0.999 | S. cerevisiae deletion strains, locus YMR307W, strain GAS1, hits give low values 1.12 | S. cerevisiae deletion strains, locus YNL067W, strain RPL9B, hits give low values 1.01 | S. cerevisiae deletion strains, locus YNL071W, strain lat1, hits give low values 0.992 | S. cerevisiae deletion strains, locus YNL128W, strain TEP1, hits give low values 0.988 | S. cerevisiae deletion strains, locus YNL153C, strain GIM3, hits give low values 1.01 | S. cerevisiae deletion strains, locus YNL183C, strain NPR1, hits give low values 0.922 | S. cerevisiae deletion strains, locus YNL209W, strain ssb2, hits give low values 0.993 | S. cerevisiae deletion strains, locus YNL233W, strain BNI4, hits give low values 0.992 | S. cerevisiae deletion strains, locus YNL248C, strain rpa49, hits give low values 1 | S. cerevisiae deletion strains, locus YNL250W, strain rad50, hits give low values 0.988 | S. cerevisiae deletion strains, locus YNL271C, strain bni1, hits give low values 0.982 | S. cerevisiae deletion strains, locus YNL298W, strain CLA4, hits give low values 0.961 | S. cerevisiae deletion strains, locus YNL307C, strain MCK1, hits give low values 0.98 | S. cerevisiae deletion strains, locus YNL322C, strain KRE1 (second series), hits give low values 1 | S. cerevisiae deletion strains, locus YNR049C, strain mso1, hits give low values 1 | S. cerevisiae deletion strains, locus YNR052C, strain pop2, hits give low values 0.964 | S. cerevisiae deletion strains, locus YOL006C, strain TOP1, hits give low values 1.03 | S. cerevisiae deletion strains, locus YOL012C, strain htz1 1.51 | S. cerevisiae deletion strains, locus YOL147C, strain pex11, hits give low values 0.994 | S. cerevisiae deletion strains, locus YOR001W, strain rrp6, hits give low values 0.967 | S. cerevisiae deletion strains, locus YOR061W, strain CKA2, hits give low values 0.983 | S. cerevisiae deletion strains, locus YOR069W, strain VPS5, hits give low values 0.991 | S. cerevisiae deletion strains, locus YOR070C, strain gyp1, hits give low values 0.995 | S. cerevisiae deletion strains, locus YOR080W, strain dia2, hits give low values 0.996 | S. cerevisiae deletion strains, locus YOR083W, strain WHI5, hits give low values 0.997 | S. cerevisiae deletion strains, locus YOR106W, strain vam3, hits give low values 0.997 | S. cerevisiae deletion strains, locus YOR136W, strain idh2, hits give low values 0.991 | S. cerevisiae deletion strains, locus YOR144C, strain elg1, hits give low values 0.994 | S. cerevisiae deletion strains, locus YOR184W, strain ser1, hits give low values 0.912 | S. cerevisiae deletion strains, locus YOR231W, strain MKK1, hits give low values 0.983 | S. cerevisiae deletion strains, locus YOR265W, strain rbl2, hits give low values 1 | S. cerevisiae deletion strains, locus YOR270C, strain vph1, hits give low values 0.957 | S. cerevisiae deletion strains, locus YOR290C, strain snf2, hits give low values 0.98 | S. cerevisiae deletion strains, locus YOR316C, strain cot1, hits give low values 0.989 | S. cerevisiae deletion strains, locus YPL051W, strain arl3, hits give low values 0.979 | S. cerevisiae deletion strains, locus YPL055C, strain LGE1, hits give low values 1.04 | S. cerevisiae deletion strains, locus YPL078C, strain atp4, hits give low values 0.996 | S. cerevisiae deletion strains, locus YPL106C, strain sse1, hits give low values 1.06 | S. cerevisiae deletion strains, locus YPL240C, strain hsp82, hits give low values 1 | S. cerevisiae deletion strains, locus YPL241C, strain CIN2, hits give low values 1 | S. cerevisiae deletion strains, locus YPL256C, strain CLN2, hits give low values 0.963 | S. cerevisiae deletion strains, locus YPR119W, strain clb2, hits give low values 1 | S. cerevisiae deletion strains, locus YPR141C, strain kar3, hits give low values 0.983 | S. cerevisiae deletion strains, locus YPR163C, strain tif3, hits give low values 0.99 | S. cerevisiae deletion strains, locus YPR167C, strain met16, hits give low values 0.988 | S. cerevisiae deletion strains, strain wtn01, hits give low values 0.973 | S. cerevisiae strains, strain wild type, hits give low values 1.02

— PubChem BioAssay AID1159580 (chemical genetic matrix, 2015)
